Data on 99 compounds can be found in PubChem BioAssay AID588855 (National Center for Advancing Translational Sciences (NCATS), 2011).

The campaign covered roughly 410,000 compounds. About 5,000 (1.2%) were called active. Where a call stands in place of a potency, no number is given. Not shown: some 13% with an inconclusive outcome. The sample holds actives, similar compounds and a random draw of the others, so the mix is not that of the screen. Calls come from the whole dose curve; as a rule, active = well fitted inhibition curve with a large enough effect; inconclusive = small, poorly fitted or top-dose-only effect; inactive = no such curve, though single readings can be large or run the other way.
Potency is the fitted concentration of half-maximal effect.

A short description of this test: qHTS for Inhibitors of TGF-b. Note: nearly all actives have a fitted effect of over 65% in size. Conditions: HepG2 CAGA-GFP TGF-b/SMAD3 reporter, GFP fluorescence, 18 h, TGF-beta stimulated, 500 pg/mL final; series mostly up to 46.1 µM. The method in brief: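 Cell-based qHTS in HEPG2 carrying a CAGA-GFP Smad reporter; compounds added before 500 pg/mL final TGF-beta, 18 h incubation at 37 degrees C, GFP fluorescence quantified per cell by imaging cytometry.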
A general note: qHTS replaces the single test concentration by a dilution series.
In the case of `O=C(Cc1cccs1)NCc1cccc(C(F)(F)F)c1`, the Potency result was “inactive”.

As for `COc1cccc(-c2cc(C(=O)Nc3ccc(C)cc3)[nH]n2)c1`, the Potency entry is “inactive”.

On to `Cc1nc2ccn(Cc3cccnc3)c(=O)c2cc1C(=O)N1CCN(c2ccccc2F)CC1`, for which the Potency result is “inactive”.

For the compound `CCOc1ccc(-c2nonc2NC(=O)c2oc3ccc(C)cc3c2C)cc1OCC`, the Potency result was “inactive”.

For `Oc1ccc(Br)cc1/C=N/Nc1ccccn1`, the Potency was 0.562 µM (active).

In the case of `CCN(CC)c1ccc(NC(=O)Cn2nc3c(cc2=O)CCCC3)c(C)c1`, the Potency entry is “inactive”.

`Cc1cc(C)cc(NC(=O)CCCc2nc(-c3ccccc3Cl)no2)c1`: the Potency result was “inactive”.

In the case of `CCc1cc2c(cc3c(=O)n(CC(=O)NCCc4ccc(OC)c(OC)c4)ncn32)s1`, the Potency entry was “inactive”.

Consider `CCOc1cc(C(=O)Nc2nnc3n2CCS3)cc(OCC)c1OCC`, for which the Potency entry was “inactive”.

For `O=C(C1CC1)N1CCc2cc(Br)cc(S(=O)(=O)N3CCN(c4ccccc4F)CC3)c21`, the Potency result is “inactive”.

For `Oc1c(CN2CCCC2)cc(COCc2ccccc2)c2cccnc12`, the Potency was 4.47 µM (active).

As to `Cc1ccccc1CSc1nc2c([nH]c3ccccc32)c(=O)n1C`, the Potency entry was “inactive”.

For the compound `Cc1noc(C)c1NC(=O)Nc1ccc2c(c1)C(=O)N([C@H](C)CO)C[C@H](C)[C@@H](CN(C)C(=O)Nc1ccccc1)O2`, the Potency entry was “inactive”.

Regarding `Oc1ccc(CNc2ccccc2O)cc1`, the Potency is 12.6 µM (active).

For `CCOc1ccc(OCCSc2nc3ccccc3n2CC(=O)O)cc1`, the Potency result is “inactive”.

In the case of `CCC(=O)N1CCc2cc(S(=O)(=O)NCCC(=O)Nc3cccc(C)c3C)ccc21`, the Potency result is “inactive”.

Consider `C=CS(=O)c1sc(Cl)c(N2CCOCC2)c1[N+](=O)[O-]` (centres undefined), for which the Potency was 11.2 µM (active).

For `COc1ccccc1CNc1nc(Nc2ccccc2Cl)c2sccc2n1`, the Potency entry was “inactive”.

Turning to `O=CNc1cc(-c2ccc(C(=O)N3CCOCC3)cc2)cn2c(-c3ccc(F)cc3)cnc12`, the Potency result was “inactive”.

In the case of `COc1ccc(N/C=C(\C2OC(=O)c3ccccc32)[N+](=O)[O-])cc1` (centres undefined), the Potency entry is “inactive”.

`COc1ccc(S(=O)(=O)n2nc(C)c(S(=O)(=O)N3CCCCCC3)c2C)cc1`: the Potency result was “inactive”.

On to `COc1ccccc1-c1cc(C(F)(F)F)nc(S(=O)(=O)CCCC(=O)Nc2cc(C)ccc2O)n1`, for which the Potency entry is “inactive”.

On to `Cc1cccc(CS(=O)(=O)c2ncc(Cl)c(C(=O)Nc3ccc(F)cc3)n2)c1`, for which the Potency is 6.31 µM (active).

Consider `CSc1ccc(C2c3c(oc4ccccc4c3=O)C(=O)N2CCCN2CCOCC2)cc1` (centres undefined), for which the Potency result is “inactive”.

Consider `O=C1O/C(=C\c2ccc(O)cc2)C(O)=C1c1ccc(O)cc1`, for which the Potency result is “inactive”.

For `COc1ccc(C(=O)c2c3ccc([N+](=O)[O-])cc3[n+]([O-])n2CCCN)cc1`, the Potency is 8.91 µM (active).

Consider `CCOC(=O)c1cnc2c(C)cc(Cl)cc2c1NCCc1ccc(OC)c(OC)c1`, for which the Potency entry was “inactive”.

In the case of `CC(=O)c1cccc(NC(=S)N2CCCC2)c1`, the Potency entry is “inactive”.

For `COc1ccc(-c2cc(NC=O)c3ncc(-c4cccc(C(=O)N(C)C)c4)n3c2)c(OC)c1`, the Potency result is “inactive”.

On to `Oc1c(Cl)cc(Cl)c(Cl)c1Cc1c(O)c(Cl)cc(Cl)c1Cl`, for which the Potency is 5.62 µM (active).

Regarding `Cc1cccc(N2CCN(C(=O)c3oc(=O)c4ccccc4c3-c3ccccc3)CC2)c1C`, the Potency entry was “inactive”.

Regarding `Cc1ccc(-n2ncc3c(NCCCn4ccnc4)ncnc32)cc1Cl`, the Potency result was “inactive”.

`CC(Sc1oc(-c2ccco2)nc1S(=O)(=O)c1ccc(Br)cc1)c1ccccc1` (centres undefined): the Potency result was “inactive”.

In the case of `CCOC(=O)c1sc(NC(=O)/C=C/c2ccc(C(C)C)cc2)c(C(=O)OCC)c1C`, the Potency entry was “inactive”.

Turning to `COc1ccc2c(c1)Cc1sc(NC(=O)c3ccccc3Br)nc1-2`, the Potency is 7.08 µM (active).

For `CN(c1ccccc1)S(=O)(=O)c1cc(C(=O)Nc2nc3ccccc3[nH]2)ccc1Cl`, the Potency entry was “inactive”.

Consider `Cc1nnc(SC(C(=O)c2ccccc2)c2ccccc2)[nH]c1=O` (centres undefined), for which the Potency entry is “inactive”.

On to `CCOc1ccc(NC(=S)N2CCCCCC2)cc1`, for which the Potency result is “inactive”.

Regarding `CCOC(=O)CNC(=O)c1cc2c(=O)n3cccc(C)c3nc2s1`, the Potency entry was “inactive”.

Regarding `CC(C)N(C(=O)[C@H]1C[C@H](CC(=O)NC(C)(C)C)C(=O)N2CCc3c([nH]c4ccc(Cl)cc34)[C@]12C)C(C)C`, the Potency was 11.2 µM (active).

On to `Cc1ccc(-n2c(SCC(=O)N/N=C/C=C/c3ccccc3[N+](=O)[O-])nc3ccccc3c2=O)cc1`, for which the Potency entry is “inactive”.

Turning to `COc1ccc(-c2ccc(OC)c(C3C4C=CCC(C)C4C(=O)N3Cc3ccccc3)c2)cc1C` (centres undefined), the Potency result is “inactive”.

For the compound `O=C(Nc1ccc(Cl)cc1)Nc1nnc(/C=C/c2ccccc2)s1`, the Potency is 7.08 µM (active).

On to `O=C(Cn1nc(Cc2cccnc2)c2ccccc2c1=O)NCC1CCCO1` (centres undefined), for which the Potency result is “inactive”.

Turning to `CCCN(CCC)C(=O)Cn1c(=O)n(-c2ccc(Cl)cc2)c(=O)c2c3c(sc21)CCCCC3`, the Potency result was “inactive”.

As to `Cc1cccc(OCCSc2nc3ccccc3n2CC(=O)N2CCCCC2)c1C`, the Potency is 12.6 µM (active).

On to `Cc1c(C)n(Cc2ccc(Cl)cc2)c2ccc(C(=O)N3CCN(c4ccccc4F)CC3)cc12`, for which the Potency entry was “inactive”.

As for `C/C(=N\Nc1ccc(Cl)nn1)c1ccccc1O`, the Potency is 1.26 µM (active).

Consider `Cc1onc(C(=O)Nc2ccc3c(c2)OCO3)c1[N+](=O)[O-]`, for which the Potency result is “inactive”.

Consider `CCOc1ccc(NC(=O)c2c(NC(=O)Cc3ccccc3)sc3c2CCCCC3)cc1`, for which the Potency result was “inactive”.

On to `O=C(CCS(=O)(=O)c1ccccc1)Nc1nc2c(s1)CCCC2`, for which the Potency entry was “inactive”.

Take `Cc1ccc(S(=O)(=O)CCC(=O)OCC(=O)N(C)Cc2ccccc2)cc1`: the Potency entry is “inactive”.

For the compound `Cc1cc(-c2n[nH]c(=S)n2/N=C/C(Br)=C/c2ccccc2)n[nH]1`, the Potency was 7.08 µM (active).

On to `O=C1c2ccccc2C(=O)N1CCOc1ccc(F)cc1`, for which the Potency result is “inactive”.

For `CCOC(=O)c1cc(-c2ccccc2)n(-c2cccc(C(=O)Nc3cc(OC)cc(OC)c3)c2)c1C`, the Potency result was “inactive”.

`Cc1ccc2sc(N(CCN(C)C)C(=O)/C=C/c3cccs3)nc2c1C`: the Potency entry is “inactive”.

Turning to `NC(c1csc(NC(=O)Nc2cccc(C(F)(F)F)c2)n1)C1CCCCC1` (centres undefined), the Potency was 6.31 µM (active).

For `CCOc1ccc(N(CC)C(=O)C2CCN(S(=O)(=O)c3cccc4nonc34)CC2)cc1`, the Potency result was “inactive”.

In the case of `CC(=O)N1c2ccccc2CC1C(=O)N1CCN(c2ccc(F)cc2)CC1` (centres undefined), the Potency result is “inactive”.

Regarding `COc1cc(-c2c(-c3ccc4c(c3)OCO4)noc2C)ccc1F`, the Potency result is “inactive”.

On to `O=C(Nc1cccc2cccnc12)C(F)(F)F`, for which the Potency entry is “inactive”.

With `Cc1cccc(N2CCN(C(=O)c3cnc(N4CCCC4)nc3C)CC2)c1C`, the Potency result was “inactive”.

Consider `COCCNc1nc(NCc2ccc(NC(C)=O)cc2)c2sccc2n1`, for which the Potency entry was “inactive”.

Turning to `COc1ccc(CS(=O)/C(Cl)=C(/Cl)C(=O)Nc2ccc(OC)nc2)cc1` (centres undefined), the Potency was 3.16 µM (active).

As for `COc1ccccc1CNC(=O)c1ccc(-n2c(C)cc3c2CCCC3)cc1`, the Potency result was “inactive”.

For `Cc1oc(-c2ccccc2F)nc1CN1CCC(C(=O)NCCc2ccc(Cl)cc2)CC1`, the Potency entry is “inactive”.

As for `Cc1ccn2c(Nc3ccc4c(c3)OCCO4)c(-c3ccc(C)s3)nc2c1`, the Potency result was “inactive”.

With `Cc1cccc([C@@H]2[C@@H]3C(=O)N(Cc4ccccc4)C(=O)[C@@H]3[C@]3(C)C(=O)N(c4ccc(Br)cc4)C(=O)N23)c1`, the Potency result was “inactive”.

Take `CCOc1ccc(CC(=O)NC2CCN(Cc3ccccc3)CC2)cc1`: the Potency result is “inactive”.

Regarding `Cc1ccc(C(C)C)c(OCCSc2nc3ccccc3n2CC(=O)O)c1`, the Potency result was “inactive”.

With `Cn1c(=O)n(C)c2cc(S(=O)(=O)N3CCCc4ccccc43)ccc21`, the Potency is 12.6 µM (active).

Take `CCOC(=O)c1ccc(NC(=O)CC2C(=O)N(c3cccc(OC)c3)C(=O)N2C2CCCCC2)cc1` (centres undefined): the Potency result was “inactive”.

`COc1cccc(NC(=O)C(Sc2nnnn2C)c2ccccc2)c1` (centres undefined): the Potency entry was “inactive”.

Take `OC(CBr)CN1CCCCC1` (centres undefined): the Potency entry was “inactive”.

`O=C(Nc1ccc(Br)cn1)c1ccc([N+](=O)[O-])cc1Cl`: the Potency result was “inactive”.

For `CSc1ccccc1NC(=O)CCS(=O)(=O)c1nc(-c2cccs2)cc(C(F)(F)F)n1`, the Potency entry is “inactive”.

As for `CCOc1ccccc1NC(=O)Cn1c(=O)n(Cc2ccccc2)c(=O)c2c(C)c(C(=O)N(C)C)sc21`, the Potency entry is “inactive”.

Regarding `CN(C)C(=O)c1cccc(-c2cnc3sc(NCc4ccc5c(c4)OCO5)nn23)c1`, the Potency was 10 µM (active).

Regarding `COc1cc(OC)c(NC(=O)N2CC3CCCN3c3ccccc32)cc1Cl` (centres undefined), the Potency result is “inactive”.

`Cc1ccc(-c2cccc([C@H]3[C@@H]4C=CC[C@@H](C)[C@@H]4C(=O)N3Cc3ccccc3)c2)cc1`: the Potency was 20 µM (active).

Consider `COCCNS(=O)(=O)c1cc(-c2nn3c(C)nnc3c3ccccc23)ccc1C`, for which the Potency result was “inactive”.

Turning to `O=C(NCCN1CCOCC1)c1cc(Sc2cccc(Cl)c2)nc2ccccc12`, the Potency result is “inactive”.

Regarding `CNC(=O)c1csc(-c2ccccc2)n1`, the Potency result was “inactive”.

Regarding `Cc1cn(C)c(CC(=O)NCc2ccc(Cl)cc2)c1C(=O)O`, the Potency entry is “inactive”.

Take `CCOC(=O)c1ccc(NC(=O)c2c(NCc3cccs3)sc3c2CCCC3)cc1`: the Potency result is “inactive”.

`COc1cc(OC)c(NC(=O)c2c3c(nn2C)-c2ccccc2SC3)cc1Cl`: the Potency entry was “inactive”.

As to `Fc1ccc(-c2ccc(NCCN3CCOCC3)nn2)cc1`, the Potency result is “inactive”.

For `CCOC(=O)c1c(NC(=O)c2ccc(S(=O)(=O)N(CC)CC)cc2)sc2c1CCCCC2`, the Potency result was “inactive”.

On to `CN1C(=O)c2ccc(C(=O)Nc3ccc(Br)cn3)cc2C1=O`, for which the Potency result was “inactive”.

Take `CC(C)(C)c1ccc(C(=O)Nc2ccc3c(c2)CCCN3C(=O)c2cccs2)cc1`: the Potency entry was “inactive”.

Regarding `CN(CCC#N)c1ccc(C=O)cc1`, the Potency result was “inactive”.

Turning to `C/C(=N\NC(=O)CSc1nc2ccccc2c(=O)n1-c1ccccc1C)c1cccs1`, the Potency result is “inactive”.

For the compound `CCOc1n[nH]c(-c2ccccc2)n1`, the Potency entry was “inactive”.

Take `COc1ccc(N(C)C(=O)CCS(=O)(=O)c2cccc3nsnc23)cc1`: the Potency entry was “inactive”.

Turning to `Cc1ccc(CC2(C)C(=O)Nc3ccc(OC(F)(F)F)cc32)cc1` (centres undefined), the Potency is 15.8 µM (active).

Turning to `CCc1ccccc1NC(=O)c1cnn(-c2ccc(F)cc2)c1C1CCNCC1`, the Potency result was “inactive”.

With `CC1(C(=O)Nc2cccc3c2CCCC3)CCN1C(=O)CCc1ccc(Cl)cc1Cl` (centres undefined), the Potency is 12.6 µM (active).

As for `Cc1nc2cc(C(F)(F)F)ccc2n1CCNc1nc(-c2cc(Cl)c(N)c(Cl)c2)cs1`, the Potency is 11.2 µM (active).

For the compound `NC(=O)CSc1oc(-c2cccs2)nc1S(=O)(=O)c1ccccc1`, the Potency result was “inactive”.
